# The panel holds about 83,000 compounds, 20% with a hit somewhere; the sample as a whole holds those more often.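 Activity criterion: percent growth below 10, measured after cells in 96-well plates were exposed to a single compound concentration for 48 hours.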 Values without a mark were called inactive. Active and inactive are the calls of the source.
# Tested on: OVCAR-8 ovarian
# Assay: NCI-60 one-dose screen, 48 h (100 = growth as untreated, 0 = no growth, -100 = all killed)
# Details: 10 µM unless noted
# Description: Growth inhibition of the OVCAR-8 human tumor cell line is measured as a screen for anti-cancer activity. Cells are grown in 96 well plates and exposed to the test compound for 48 hours. Compounds are tested at a single concentration, which is 10^-5 M for most compounds. The reported endpoint is percent growth (GI% or GIPRCNT), where numbers from 0 - 100% represent growth inhibition, and numbers from -100% - 0 represent cell death. For example, a value of 40 represents 60% growth inhibition. A value of 0 means no net growth occurred over the course of the experiment. A value of -40 indicates 40% of cells at the beginning of the experiment died by the end of the experiment. A value of -100 means all cells are dead at the end of the experiment.
# NCI-60 Human Tumor Cell Lines Screen was performed using the standard one-dose NCI protocol, which is described in more detail at https://dtp.cancer.gov/discovery_development/nci-60/default.htm.
# Compounds with GIPRCNT values below 10 were considered active. Activity score was based on GIPRCNT using the following formula: […]
# Score is 0 for GIPRCNT values of 100 or above, 50 for GIPRCNT values of 0, and 100 for GIPRCNT values of -100.
row,SMILES,growth
1,CCC1=Cc2cc(OC)ccc2OC12C=Cc1cc(OC)ccc1O2 (stereo not given),41.3%
2,COc1ccc(-c2nc3cccc(O)c3c(=O)n2Cc2ccccc2)cc1COc1ccc(NC(C)=O)cc1,49.3% [3 µM]
3,O=C(NCc1ncc[nH]1)c1ccc(-c2nc3ccc4[nH]ncc4c3c3c2CCCC3)cc1,16.1%
4,C#C[C@]1(O)CC[C@H]2[C@@H]3CC=C4c5sc(-c6ccc(C)cc6)nc5CC[C@]4(C)[C@H]3CC[C@@]21C,58.4%
5,O=S(=O)(NCCCNc1nccc(-n2cnc3ccccc32)n1)c1ccc(C(F)(F)F)cc1,82.5%
6,C=CCn1c(SCC(=O)Nc2ccc(C(=O)/C=C/c3cc(OC)c(OC)c(OC)c3)cc2)nnc1-c1c[nH]c2ccccc12,37.8%
7,C#C[C@]1(O)CC[C@H]2[C@@H]3CC=C4c5sc(-c6ccc7c(c6)OCO7)nc5CC[C@]4(C)[C@H]3CC[C@@]21C,30.2%
8,Cc1cc(-c2ccc(Cl)cc2)n(Cc2nnc(SCC(=O)Nc3ccc(S(N)(=O)=O)cc3)n2C2CCCCC2)n1,99.2%
9,CCNC(=O)N1CCc2cc(OC)c(OCCc3ccc(OC)nc3)cc2C1c1ccc(OC)cc1C (stereo not given),42.4%
10,COc1cc(-c2nn(C(C)(C)C)cc2-c2ccnc(NCCCNS(=O)(=O)c3ccc(Cl)cc3)n2)ccc1Cl,73.3%
11,Fc1ccc(-c2cc3nc(C(Cl)Cl)nc(-c4ccc(F)cc4)n3n2)cc1,11.8%
12,COc1cc(-c2nn(C(C)(C)C)cc2-c2ccnc(NCCCNS(=O)(=O)c3ccc(C)cc3)n2)ccc1Cl,89.8%
13,COc1ccc(NC(=O)CSc2nnc(-c3ccc4nc(-c5ccccc5)[nH]c4c3)o2)cc1,101%
14,COc1cc2c(cc1OC)C(Sc1ccc(F)cc1)c1c(nc(N)c(C#N)c1N)O2 (stereo not given),-15% (active)
15,Nc1nc(Nc2ccccc2SSc2ccccc2Nc2nc(N)nc(-c3ccc4ccccc4c3)n2)nc(-c2ccc3ccccc3c2)n1,84.4%
16,CN(C)CCCOc1ccc2c(c1)CN(C(=O)c1cc(C(=O)N3Cc4cccc(F)c4C3)ccc1O)C2,101%
17,COc1cc(OC)cc(C(=O)Nc2cccc(C#Cc3cccc4[nH]nc(N)c34)c2)c1,31.2%
18,COc1cc(-c2nn(C(C)(C)C)cc2-c2ccnc(NCCCNS(=O)(=O)c3ccc(F)cc3)n2)ccc1Cl,89.2%
19,O=C(NNc1nc2cc(F)ccc2n2c(CN3CCCC3)ccc12)c1cnccn1,13.9%
20,CCO/C=N/C1=C(C#N)C(c2ccc(OC)cc2)c2sc3c(CC)cccc3c2O1 (stereo not given),42.9%

row,SMILES,growth
1,NC(N)=Nc1ccc(Oc2cccc(NC(N)=Nc3ccc(Cl)c(C(F)(F)F)c3)c2)cc1,66.8%
2,COc1cc(OC)c(/C=C/S(=O)(=O)Cc2ccc(OC)c(NC(=O)CCC(=O)NO)c2)c(OC)c1,17.2%
3,CCn1c(SCC(=O)Nc2cccc(C(=O)/C=C/c3ccc(C)cc3)c2)nc2ccccc2c1=O,90.9%
4,NC(N)=Nc1ccc(Oc2cccc(Nc3ccc(Br)c(C(F)(F)F)c3)c2)cc1,51.2%
5,Cc1ccc(CSc2nc(-c3ccc(Cl)cc3)c(C#N)c(N3CCNCC3)n2)cc1,92%
6,CN1c2ccccc2Sc2cc(C=C(C#N)C#N)ccc21,94.4%
7,C#Cc1nc(/C=C/C(=O)c2nccn2C)cs1,27.1%
8,Cc1cc(C)n(C(=O)c2sc(=S)n(-c3ccccc3)c2N=Nc2c(N)n[nH]c2N)n1,101%
9,COc1cc(OC)c(S(N)(=O)=O)cc1C(=O)/C=C/c1ccc(Cl)cc1,3% (active)
10,Cc1ccc2c(c1)Oc1nc(N)c(C#N)c(N)c1C2Sc1ccc(F)cc1 (stereo not given),-99.4% (active)
11,O=[N+]([O-])c1cc(/C=N/Nc2nc(N/N=C/c3ccc(Cl)c([N+](=O)[O-])c3)nc(N3CCCCC3)n2)ccc1Cl,31%
12,COc1cc(-c2nc(SCCC(C)C)nc(NNC(=O)c3ccncc3)c2C#N)cc(OC)c1OC,70%
13,Brc1ccccc1/C=N/Nc1nc(N/N=C/c2ccccc2Br)nc(N2CCOCC2)n1,96.6%
14,CNC(=O)c1cc(-c2ccc(NS(=O)(=O)c3ccc(C)cc3)cc2)nc2cccnc12,99.5%
15,C[C@@H]1C[C@H]2C(=O)O[C@@H](C)C(NC(=O)[C@H](Cc3cc(F)cc(F)c3)NC(=O)Nc3ccc(C4CC4)cc3F)C(=O)N3CCC[C@H]3C(=O)N3CCCC[C@H]3C(=O)N[C@@H](CO)C(=O)N2C1 (stereo not given in full),20.9%
16,CCN1CCN(C(=O)[C@]23CCC(C)(C)C[C@H]2C2=CC[C@@H]4[C@@]5(C)Cc6c([nH]c7ccccc67)C(C)(C)[C@@H]5CC[C@@]4(C)[C@]2(C)CC3)CC1,91.8%
17,COc1cccc2cc(-c3cc4ccccc4[nH]3)/c(=N\NC(=O)c3ccc(Cl)cc3)oc12,20.7%
18,COc1cc2nc(Cl)nc(Nc3cccc(C4=Nc5c(N)nc(N)nc5NC(c5ccc(F)cc5)C4)c3)c2cc1OC (stereo not given),51.6%
19,CS(=O)(=O)Nc1cc(-c2ccc3ncc(C#N)c(NCc4ccccc4)c3c2)cnc1Cl,7.32% (active)
20,N#Cc1cccc(CN2CCC3=C(C2)C(=O)N(Cc2ccc(Cl)cc2)C2=NCCN23)c1,20.2%
